From PubChem
ClpP mod = qHTS Assay for Activators of ClpP | 340,000 compounds, 1.9% hits | AID 651965, 2013 | purified B. subtilis ClpP, FRET peptide cleavage, 20 min | ATP-dependent Clp protease proteolytic subunit (Bacillus subtilis (strain 168)), P80244 | Potency, µM (doses to about 57.5 µM), for the others: at the highest dose activity change, negative = active; active means well fitted falling curve with a large enough effect; inconclusive means small, poorly fitted or top-dose-only effect; inactive means no such curve, though single readings can be large or run the other way; further: the source files actives as falling curves though it sought activators and does not explain the sign; nearly all actives have a fitted effect of over 65% in size
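ClpP 10 microg/mL final, pH 8 Tris/KCl buffer with BSA, glycerol, Tween-20; compound pinned in; FRET-FV substrate; RT 20 min; Ex320/Em430; ΔFRET vs ADEP 5.8 microM, DMSO, no enzyme.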
DT40 TDP1 no CPT = qHTS for Inhibitors of human tyrosyl-DNA phosphodiesterase 1 (TDP1): qHTS in cells in absence of CPT; 420,000 compounds, 15% hits; AID 686978, 2013; DT40 Tdp1-/- hTDP1 cells, no CPT, ATP luminescence, 48 h; Potency, µM (series often up to 46.2 µM), for inactives: at the top dose activity change, negative = growth inhibition, usual class: inhibitors; further: on the % scale 0 is the no-effect control and ±100 the full control effect; nearly all actives have a fitted effect of over 55% in size
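Luminescent ATP content (CellTiter-Glo) served as the growth readout. Knockout chicken DT40 cells expressing human TDP1 were exposed to compounds without camptothecin for a minimum 48 hr at 37 °C.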
DT40 TDP1 CPT = DT40-hTDP1 cell growth loss with CPT. Potency, µM (titrated, usually from 46.2 µM), inactives show at the top dose activity change, negative = growth inhibition, actives largely listed as inhibitors. 420,000 compounds, 12% hits. chicken DT40 Tdp1-/-;hTDP1 cells + 20 nM CPT, ATP luminescence, 48 h; further: on the % scale 0 is the no-effect control and ±100 the full control effect; nearly all actives have a fitted effect of over 55% in size
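Chicken DT40 Tdp1-/- cells stably complemented with human TDP1 were seeded at 400 cells/well in medium containing 20 nM camptothecin, exposed to pin-transferred compounds, and grown at 37 °C for at least 48 hr. Viability was read as ATP luminescence.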
TDP1 inh = TDP1 (human) enzyme inhibition; Potency, µM (highest dose often 130 µM), for inactives: at the highest dose activity change, negative = inhibition, most hits filed as inhibitors; recombinant TDP1, AlphaScreen DNA substrate cleavage; AID 485290; 350,000 compounds, 0.28% hits; further: on the % scale 0 is the no-effect control and ±100 the full control effect; nearly all actives have a fitted effect of over 40% in size
Target sequence (Q9NUW8 whole entry, looked up): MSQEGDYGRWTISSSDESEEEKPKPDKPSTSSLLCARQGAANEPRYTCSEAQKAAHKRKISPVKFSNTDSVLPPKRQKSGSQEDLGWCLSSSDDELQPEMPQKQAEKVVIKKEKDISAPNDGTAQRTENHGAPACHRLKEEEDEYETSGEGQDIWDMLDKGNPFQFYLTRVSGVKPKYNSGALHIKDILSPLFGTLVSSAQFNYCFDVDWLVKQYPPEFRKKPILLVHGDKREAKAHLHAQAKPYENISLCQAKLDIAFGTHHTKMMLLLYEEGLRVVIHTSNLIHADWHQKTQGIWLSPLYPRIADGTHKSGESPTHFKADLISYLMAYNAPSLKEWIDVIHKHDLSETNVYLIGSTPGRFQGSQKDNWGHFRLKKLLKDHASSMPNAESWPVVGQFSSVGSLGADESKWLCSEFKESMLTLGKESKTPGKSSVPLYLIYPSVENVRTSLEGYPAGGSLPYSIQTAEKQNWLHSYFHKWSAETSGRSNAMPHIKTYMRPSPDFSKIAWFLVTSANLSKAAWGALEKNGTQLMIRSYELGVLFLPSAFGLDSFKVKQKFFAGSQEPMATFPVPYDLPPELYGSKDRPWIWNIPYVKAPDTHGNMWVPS
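Here, a 5' biotin and 3' phosphotyrosine-FITC DNA oligonucleotide reports Tdp1 activity: intact substrate bridges AlphaScreen beads, while cleavage leaves a 3' phosphate and drops signal. All incubations at room temperature.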
* hit, by the source's call; ? = inconclusive; . = no result shown; ! = not confirmed by another sample; [ ] = remark or other dose. Compounds with a hit are over-represented: about 17% of the library has one in this group of screens. Unless noted, the call rests on the fitted dose curve; in most records, active means well fitted curve in the direction sought with a large enough effect; inconclusive means small, poorly fitted or top-dose-only effect, or another doubt; inactive means no such curve, though single readings can be large; an effect the other way counts as inactive or inconclusive. Potency means the concentration at half of the fitted maximal effect.

SMILES	ClpP mod	DT40 TDP1 no CPT	DT40 TDP1 CPT	TDP1 inh
S=C(NCCc1ccccn1)Nc1cccc(Cl)c1	-0.6%	?	?	1.2%
COc1cccc(C(=O)Nc2ccc(Cl)c(-c3nc4ccccc4[nH]3)c2)c1	-19.6%	6.51µM*	?	5.7%
CC(/C=N/Nc1nc2ccccc2[nH]1)=C\c1ccccc1	-22.7%	?	14.6µM*	7.0%
CCCc1c(OCCCOc2ccc(OCC(=O)O)cc2)ccc(CC=O)c1O	.	-4.3%	8.2%	4.4%[56.1 µM]
CCOC(=O)c1ccc2c(c1)N(CC(=O)Nc1ccc(CC)cc1)C(=O)c1ccccc1S2	-0.9%	.	.	7.7%
Cc1ccc(NC(=O)c2oc3ccccc3c2COC(C)C)cc1S(=O)(=O)N1CCOCC1	-0.8%	23.1µM*	18.4µM*	0.3%
COc1ccccc1-c1ccnc2c(-c3ccc(Br)cc3)c(C)nn12	0.3%	-23.4%	-17.9%	-0.6%
CC(C)(C)NC(=O)CN(Cc1ccc2c(c1)OCO2)C(=O)CNS(=O)(=O)c1ccccc1	-9.1%	-12.9%	-3.9%	10.4%
Cc1cc2c(cc1C)C(c1cccc(F)c1)CC(=O)N2 (centres undefined)	0.6%	16.4µM*	?	.
O=C(Nc1cccc(C(=O)N2CCN(c3ccc(Cl)cc3)CC2)c1)c1nsc2ccccc12	-4.7%	10.3µM*	14.6µM*	10.8%
COc1ccc(C(=O)Nc2ccc(N3CCN(C(=O)c4cccs4)CC3)cc2)cc1Br	-8.5%	18.4µM*	20.6µM*	2.4%
CSc1nnc2c3cc(C)ccc3n(Cc3ccccc3)c2n1	-1.3%	11.6µM*	?	-2.1%
CNc1nc2ccccc2n1/N=C/c1cccc(OC)c1OC	0.2%	20.6µM*	?	3.8%
CCCN(CCC)C(=O)[C@@H](CCC(=O)O)NC(=O)c1ccccc1	.	.	.	-9.1%[56.1 µM]
O=C1CCCC2=C1C1(CCCC1)N=C(Nc1nc3cc4ccccc4cc3o1)N2	.	.	.	2.2%
O=C(CSc1nc2nn(-c3ccccc3)c(=O)c-2c2n1CCCCC2)Nc1ccc(F)c(F)c1	.	?	?	1.8%
COc1ccc([C@@H]2Sc3ccccc3N(CCN(C)C)C(=O)[C@@H]2OC(C)=O)cc1	0.4%	26.6µM*!	?	-2.7%
CCC(C(=O)N1CCN(c2ccccc2)CC1)n1c(C)c2cnn(-c3ccccc3)c(=O)c2c1C (centres undefined)	-10.3%	?	?	5.1%
O=C(Nc1ccc2c(c1)OCO2)c1cc(-c2ccncc2)nc2ccccc12	.	14.6µM*	?	5.0%
O=C(NCC1CCCO1)C(c1cccs1)N(C(=O)c1ccc(-c2ccccc2)[nH]1)C1CCCC1 (centres undefined)	-1.3%	?	-27.0%	-2.3%
CCC(=O)Nc1cccc(C(=O)/C=C/c2cccs2)c1	-1.8%	20.6µM*	?	2.4%
CCOC(=O)N1CCN(C(=O)CN(Cc2ccc(Cl)cc2)S(C)(=O)=O)CC1	4.3%	3.1%	4.9%	4.7%
Cc1cccc(N=C2NC(=O)/C(=C/C=C/c3ccco3)S2)c1C	-27.0%	16.4µM*	?	-2.3%
COc1ccc(C(=O)N2CCN(S(=O)(=O)c3ccc(Br)cc3)CC2)cc1	0.2%	?	18.4µM*	1.5%
CC(C)(C)C(=O)Nc1cccc(-c2nc3ccccc3[nH]2)c1	?	?	?	2.9%
SMILES	ClpP mod	DT40 TDP1 no CPT	DT40 TDP1 CPT	TDP1 inh
N#C/C(=C\c1ccc(N2CCOCC2)c([N+](=O)[O-])c1)c1nc2ccccc2[nH]1	-2.5%	14.6µM*	25.9µM*	13.5%
Cc1ncc(CO)c(/C=N/NC(=O)c2ccccc2Br)c1O	.	?	?	8.2%
CCOC(=O)c1c(C)c(C(=O)NCc2ccc(Cl)cc2)c(C)n1CC	0.8%	25.9µM*	?	1.0%
C/C(=N\NC(=O)c1ccccc1Cl)c1ccccn1	0.0%	2.91µM*	2.91µM*	.
Cc1ccc(S(=O)(=O)N2C[C@]3(O)C[C@@H]4C(=O)N(c5ccccc5)C(=O)[C@@H]4C[C@]3(OC(=O)Nc3cccs3)C2)cc1	0.1%	?	?	.
CCCCc1ccc(Nc2ncnc3c2cnn3-c2ccc(C)cc2)cc1	-6.4%	-6.6%	-14.4%	-2.6%
COc1ccc(S(=O)(=O)N(Cc2nc(-c3ccc(Cl)cc3)no2)C2CCCCC2)cc1	-2.8%	20.6µM*	20.6µM*	2.5%
COc1ccc(S(=O)(=O)Nc2cccc(-c3ccc(N4CCCCCC4)nn3)c2)cc1F	-2.8%	?	?	0.6%
Cc1ccc(O)c(N=Nc2nccs2)c1	-1.1%	0.92µM*	1.16µM*	11.9%
NC(=O)CSc1nc2ccc(NC(=O)COc3ccccc3Cl)cc2s1	2.1%	?	?	-6.8%
Cc1ccc([N+](=O)[O-])cc1NCC(=O)NN	.	-14.5%	-0.1%	-3.7%
Cc1ccnc(NC(=O)c2ccc(Cl)c(NC(=O)c3ccccc3C)c2)c1	4.4%	?	?	7.1%
Cc1ccc2cc(C=C(C#N)C#N)c(N3CCCCC3)nc2c1	1.3%	?	?	2.9%
O=C(NCc1ccc(F)cc1)c1cccc2c1C(=O)c1ccc(N3CCOCC3)cc1S2(=O)=O	-1.9%	?	23.1µM*	-8.3%
O[C@H]1C[C@H](c2ccc(Cl)cc2)N(Cc2cccs2)C[C@@H]1n1cc(-c2ccc(F)cc2)nn1	-0.7%	?	?	.
COc1cccc(NC(=O)C2CCC(CNS(=O)(=O)c3ccc4c(c3)CCCC(=O)N4)CC2)c1 (centres undefined)	-3.1%	14.6µM*	11.6µM*	5.3%
CCOc1ccccc1CNc1ncnc2onc(-c3ccc(F)cc3)c12	-11.6%	23.1µM*	16.4µM*	2.1%
CCC(=O)OCC(=O)[C@@]1(OC(=O)CC)[C@H](C)C[C@H]2[C@H]3[C@H]([C@@H](O)C[C@@]21C)[C@@]1(C)C=CC(=O)C=C1C[C@H]3Cl	.	-28.6%[21.1 µM]	-28.3%[21.1 µM]	.
Fc1cccc(Cc2c(-c3ccco3)nc3ccc(Cl)cn23)c1	4.9%	?	?	.
CCCNC(=O)C(Cc1ccc(F)cc1)NC(=O)c1ccccc1 (centres undefined)	3.2%	-15.9%	-24.6%	1.4%
CCCNC(=O)N1CCN(c2nc(C(C)C)c3c(c2C#N)CC(C)(C)OC3)CC1	5.2%	-63.3%	29.1µM*	-2.0%
CCn1c(=O)c(CCC(=O)NCCN2CCOCC2)c(C)c2c(C)nn(-c3cccc(C)c3)c21	-20.5%	16.4µM*	?	4.5%
